From PubChem BioAssay
IL1B secr inh = qHTS for Inhibitors of Inflammasome Signaling: IL-1-beta AlphaLISA Primary Screen; activity change, % at 57.5 µM; actives 4.7% (n = 360,000); AID 743279, 2014; THP-1 LPS/ATP IL-1B secretion, AlphaLISA, 16 h; hits give low values; in the data active = activity change below about -50%; inconclusive = mostly about -30% to -49%
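THP-1 cells pretreated 1 hr with compounds (up to 57.5 uM final), then stimulated with LPS (250 ng/mL final) plus ATP (1.25 mM final); secreted IL-1B measured by AlphaLISA after 16 hr, decreased signal indicating inhibition.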
HT1080 IDH1KD tx = qHTS for induction of synthetic lethality in tumor cells producing 2HG: qHTS for the HT-1080-IDH1KD cell line. Potency, µM (top dose mostly 46.1 µM), inactives show at the top dose activity, negative = toxicity, most hits filed as cytotoxic. HT-1080 IDH1 knockdown viability, ATP luminescence, 48 h. actives 2% (n = 360,000). AID 686971, 2013;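 also: potency is read from the fitted curve at half-maximal effect; 0% = DMSO wells and -100% = cell-free medium wells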
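Luminescent ATP read-out (CellTiter-Glo, 10 min at room temperature) after 48 h compound exposure at 37 °C gave viability of IDH1-knockdown HT-1080 cells. Activity was normalised to DMSO and cell-free wells, then fitted as concentration-response curves.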
uPA generation = qHTS for Inhibitors of Cell Surface uPA Generation; Potency, µM (series often up to 38.3 µM), for inactives: at the top dose activity change, negative = inhibition, actives largely listed as inhibitors; cell surface uPA generation assay, qHTS; actives 0.31% (n = 330,000); active = well fitted inhibition curve with a large enough effect; inconclusive = small, poorly fitted or top-dose-only effect; inactive = no such curve, though single readings can be large or run the other way; tested in mouse RAW 264.7 cells; also: potency is read from the fitted curve at half-maximal effect; nearly all actives have a fitted effect of over 55% in size
HT1080NT lethal = qHTS for induction of synthetic lethality in tumor cells producing 2HG: qHTS for the HT-1080-NT fibrosarcoma cell line; HT-1080-NT fibrosarcoma viability, CellTiter-Glo ATP luminescence, 48 h; actives 1.6% (n = 360,000); Potency, µM (top dose mostly 46.1 µM), for the others: at the top dose activity, negative = less viability, hits mostly cytotoxic;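 also: NT is the 2HG producing partner of a matched IDH1 knockdown line; potency is read from the fitted curve at half-maximal effect; 0% = DMSO-treated cells and -100% = media-only wells without cells; nearly all actives have a fitted effect of over 55% in size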
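A 48-hour cytotoxicity screen used HT-1080-NT cells plated 2 hours before compound delivery. ATP-based CellTiter-Glo luminescence measured viability, normalized to DMSO and no-cell controls.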
DT40 TDP1 no CPT = qHTS for Inhibitors of human tyrosyl-DNA phosphodiesterase 1 (TDP1): qHTS in cells in absence of CPT; DT40 Tdp1-/- hTDP1 cells, no CPT, ATP luminescence, 48 h; actives 15% (n = 420,000); Potency, µM (highest dose often 46.2 µM), inactives show top-dose activity change, negative = growth inhibition, actives largely listed as inhibitors; also: potency is read from the fitted curve at half-maximal effect; nearly all actives have a fitted effect of over 55% in size
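Growth kinetics read by CellTiter-Glo luminescence after ≥48 hr at 37 °C. Cells: DT40 Tdp1-/- stably carrying human TDP1, 400 per well, compound exposure in the absence of CPT (DMSO vehicle).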
DT40 TDP1 CPT = qHTS for Inhibitors of human tyrosyl-DNA phosphodiesterase 1 (TDP1): qHTS in cells in presence of CPT. chicken DT40 Tdp1-/-;hTDP1 cells + 20 nM CPT, ATP luminescence, 48 h. actives 12% (n = 420,000). AID 686979, 2013. Potency, µM (top dose mostly 46.2 µM), inactives show at the highest dose activity change, negative = growth inhibition, most hits filed as inhibitors; also: potency is read from the fitted curve at half-maximal effect; nearly all actives have a fitted effect of over 55% in size
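Chicken DT40 Tdp1-/- cells stably complemented with human TDP1 were seeded at 400 cells/well in medium containing 20 nM camptothecin, exposed to pin-transferred compounds, and grown at 37 °C for at least 48 hr. Viability was read as ATP luminescence.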
An asterisk follows results filed as active; ? = inconclusive; · = no result given; [ ] = remark or other dose. Most compounds without a hit are left out; they make up all but 19% or so of the library. Unless noted, calls follow the shape of the dose curve; as a rule, active = well fitted curve in the direction sought with a large enough effect; inconclusive = small, poorly fitted or top-dose-only effect, or another doubt; inactive = no such curve, though single readings can be large; an effect the other way counts as inactive or inconclusive. Unless noted, % is scaled to controls: 0 for no effect and ±100 for the full control effect.

SMILES	IL1B secr inh	HT1080 IDH1KD tx	uPA generation	HT1080NT lethal	DT40 TDP1 no CPT	DT40 TDP1 CPT
O=c1c(-c2cccnc2)nc2ccccc2n1C(c1ccccn1)c1nc2ccccc2[nH]1 (configuration not stated)	?	-3%	·	-14%	-28%	?
COc1ccccc1N1CCN(S(=O)(=O)CCNC(=O)c2cc(=O)c3ccccc3o2)CC1	0	-14%	-1%	-12%	26µM*	?
Cc1cccc(CNC(=O)c2cccc(NC(=O)N3CCSc4ncccc43)c2)c1	·	·	·	·	?	15µM*
CCOC(=O)C1=C(CN2CCC(C)CC2)NC(=O)NC1c1ccc(OC(C)C)cc1 (configuration not stated)	·	·	·	·	?	23µM*
C=CCC[C@@H](Cc1ccc(F)cc1)C(=O)OC[C@@H](Cc1c[nH]c2ccccc12)NC(=O)[C@@H](CC=C)CC(=O)NCCO	-65*	-29%	-18%	-28%	?	?
Cn1c(SCC(=O)NNC(=O)c2ccccc2Br)nnc1C(F)(F)F	-8	-1%	-4%	-4%	-1%	-5%
O=C(CCCn1c(SCc2cc(=O)n3cc(Cl)ccc3n2)nc2ccccc2c1=O)NCC1CCCO1 (configuration not stated)	30	5%	14%	0%	?	?
O=[N+]([O-])c1cccc(-c2ccc3nnc(SCc4cccnc4)n3n2)c1	7	13%	5%	5%	-16%	-24%
COc1cc(-c2nnn(CC(=O)Nc3ccc(OC(F)(F)F)cc3)n2)cc(OC)c1OC	·	·	·	·	7.3µM*	21µM*
Cc1cc(Br)cn2c(Cc3cccc(F)c3)c(-c3ccc(C#N)cc3)nc12	0	-22%	·	-14%	?	18µM*
Cc1noc(C)c1COc1ccc(C(=O)NNC(=O)c2ccccc2)cc1	20	15µM*	-13%	?	4.6µM*	5.2µM*
CCOc1cc(/C=C(/C#N)c2nc3ccccc3[nH]2)ccc1OCc1ccc(C(=O)O)o1	-20	9%	1%	7%	?	-23%
Cc1ccc(S(=O)(=O)N2C[C@@H](C)[C@]3(C2)[C@H](O)[C@H](OC(=O)NC2CCCC2)C[C@H]2C(=O)N(c4ccccc4)C(=O)[C@H]23)cc1	-3	-11%	·	-16%	?	-18%
CCOc1ccc(-c2ccc(NS(=O)(=O)c3cc(C)c(C)cc3C)cc2)nn1	·	·	·	·	18µM*	23µM*
Cc1ccc(C)c(OCC(O)CN2CCN(CCN3C(=O)c4cccc5cccc(c45)C3=O)CC2)c1 (configuration not stated)	-102*	?	-15%	16µM*	18µM*	16µM*
Cc1ccc(Sc2c(C)nn(C(=O)COc3ccccc3Br)c2C)cc1	·	·	·	·	-3%	-12%
CNc1cncc(-c2cnn(CC(C)C)c2)n1	-9	4%	·	5%	-21%	-12%
CC1CCN(CCCNC(=O)C2CCCN(c3ncnc4c3nc3n4CCCCC3)C2)CC1 (configuration not stated)	-5	3%	-3%	-2%	-14%	-5%
CC1(C(=O)NCc2ccc(Cl)cc2)CCN1C(=O)Cc1ccc(Cl)cc1Cl (configuration not stated)	-21	-17%	·	-15%	?	18µM*
COCCNC(=O)C1(C)CCCN(Cc2ccc(Oc3ccccc3)cc2)C1 (configuration not stated)	17	-18%	·	2%	21µM*	?
Cc1ccccc1NC(=O)C(=O)NNC(=O)COc1ccc2ccccc2c1	2	?	-2%	-16%	?	?
CCOc1ccc(NC(=O)Nc2c(C)n(C)n(-c3ccccc3)c2=O)cc1	3	6%	-1%	6%	2%	-4%
COc1ccc(CC2(CO)CCN(Cc3cc4ccccc4o3)CC2)cc1	-80*	-23%	2%	?	16µM*	16µM*
Cc1ccccc1-c1nc(CN2CCCC(C(=O)NCc3cccnc3)C2)c(C)o1 (configuration not stated)	-5	-13%	2%	-7%	16µM*	23µM*
CC(=O)Nc1ccc(S(=O)(=O)N(Cc2ccccc2)C(C)C)cc1	20	-17%	-9%	-15%	21µM*	16µM*
SMILES	IL1B secr inh	HT1080 IDH1KD tx	uPA generation	HT1080NT lethal	DT40 TDP1 no CPT	DT40 TDP1 CPT
Cc1ccc(N2CC(NC(=O)c3ccco3)CC2=O)cc1 (configuration not stated)	·	·	·	·	-1%	-4%
COc1ccc(C(=O)NNC(=O)CSc2nc(C(C)C)nc3ccccc23)cc1	-93*	-9%	-2%	-24%	-24%	-4%
O=C(Cn1cc(C(F)(F)F)cc(Cl)c1=O)NCc1ccc(F)cc1	3	8%	-6%	0%	-2%	-4%
O=C(c1ccc(F)cc1)C(CCCCCC(CN1CCOCC1)C(=O)c1ccc(F)cc1)CN1CCOCC1 (configuration not stated)	?	?	-7%	?	18µM*	?
O=C(Nc1ccccc1)Nc1ccc(NC(=O)c2ccccc2O)cc1	?	-14%	-17%	-10%	-13%	-21%
C=C(C)COc1ccc(-c2[nH]ncc2-c2ccccc2)c(O)c1	?	?	8%	?	21µM*	16µM*
CCc1ccc(CNCc2ccc(OCC(O)CN(C)Cc3ccccc3)cc2)nc1 (configuration not stated)	-60*	?	-9%	?	23µM*	16µM*
CC1CCCN(c2sc(S(C)(=O)=O)nc2S(=O)(=O)c2ccc(Cl)cc2)C1 (configuration not stated)	-71*	-8%	-16%	-2%	?	?
CCOC(=O)c1c(C)[nH]c(C)c1S(=O)(=O)NCC(=O)Nc1ccc(CC)cc1	·	·	·	·	-20%	-27%
COc1ccc(NS(=O)(=O)c2cccc(C(=O)NCC(c3ccc(OC)cc3)N3CCCC3)c2)cc1 (configuration not stated)	?	?	-4%	?	?	13µM*
CC[N+]1(C)C2CCC1CC(OC(=O)[C@H]1CCC(C(=O)OC3CC4CCC(C3)[N+]4(C)CC)(c3ccccc3)c3ccccc31)C2 (some centres not stated)	·	·	·	·	-14%	-7%
O=C(Nc1ccccc1)Nc1nc(-c2ccc(F)cc2)cs1	-7	1%	0%	8%	4.1µM*	4.1µM*
COc1ccccc1CN(C)C(=O)CN1C(=O)c2ccccc2C1=O	18	4%	0%	6%	1%	22%
COC(=O)c1cn([C@@H]2C[C@@H](C(=O)N3CCCCCC3)N(Cc3cc4ccccc4s3)C2)nn1	·	·	·	·	-27%	-29%
CCC(C)Sc1cccc(-c2nc3cc(C)ccn3c2NCc2ccccc2)c1 (configuration not stated)	-73*	26µM*	-19%	21µM*	?	23µM*
